The first assay concerns the target MUSTN1. In words: pooled miR-30 sensor sort-seq; sequence = guide strand. The conditions noted are these: shRNA.
Sequence TTTATTGGTGCTTCCAAGGTGC gave a sensor-assay potency score (higher = more potent) of 0.442. Same read-out and setting: the same measure for TTCTTGGTCAGGTTTCCTCGGG: -0.747; for TCTTGGTCAGGTTTCCTCGGGC: 0.0366; for TTGCTCACACTCTCGCATGACC: -1.08. Same read-out and setting: the same measure for TAGGTCTTGGACTTGATTTCCT: -0.449. On the same count and under the same terms, the same measure for TCGCATGACCTGGTAGGTCTTG: -0.987; for TCACACTCTCGCATGACCTGGT: 0.595. Turning to TCAAAGACAGTCTCGGTACCTG, the sensor-assay potency score (higher = more potent) was -0.0062.

On to TTGATTTCCTGGTTCTTGGTCA, for which the sensor-assay potency score (higher = more potent) stood at 0.114. Same read-out and setting: the same measure for ACACTCTCGCATGACCTGGTAG: -0.661; for AGCTTGCTCACACTCTCGCATG: -2.04; for TTCCTGGTTCTTGGTCAGGTTT: -1.77.

In another assay the target is MUTED. Described as above. Conditions: shRNA.
TTGTTTACCATAAATCTCGAAA returned a sensor-assay potency score (higher = more potent) of -0.16.

TTTCTCACTAGCTACTAAGTGG yielded a sensor-assay potency score (higher = more potent) of -0.662.

In the case of TTGTCTACATTACTCATGCAGT, the sensor-assay potency score (higher = more potent) is -0.842. The same measure, in the same setting: the same measure for TTATCTTATAAAGCTTACCCAC: -1.06. On the same count and under the same terms, the same measure for TAATAAACTATTGTTAACCCTG: 0.0836; for TAAGTGGTCACTATGAATCTTT: -0.505. On the same count and under the same terms, the same measure for TTGTTCTTTAAGCCTTTCCATG: -1.47; for TTTTTTGTCTACATTACTCATG: -0.517; for TTTACATTTAACATGGACCATT: -1.07. TTTTCTGTGCTCTTCATCCACT registered a sensor-assay potency score (higher = more potent) of -0.826. Same read-out and setting: the same measure for TTTAACATGGACCATTTGCTGT: -1.08; for TTTCTAAGAAGTCTATACCTAC: -0.621.

The target in a further assay is MYBL1. The assay is described as above. The conditions noted are these: shRNA.
Sequence TTTCTCTACACTGCTTGCCTAT registered a sensor-assay potency score (higher = more potent) of -0.646. Still for that read-out and setting: the same measure for TTCTTCTTTTAAAACTTCCCGA: -0.736; for TTCGCTTTCTTCTAACTTCATT: -1.09. TAGAATTATCAGTCCTTCCTGG came in with a sensor-assay potency score (higher = more potent) of 0.631. Same read-out and setting: the same measure for TAGATCTTCTAATAGTAGGTGT: 0.293; for TAAAGGAACAGCTTCACTGTTG: -0.055. On the same count and under the same terms, the same measure for TAGTAGGTGTTCTAAACCCTAC: -0.956.

In the case of TTGAAGTACTACTGGTAGCTGT, the sensor-assay potency score (higher = more potent) worked out at 0.338.

For TTTGATAGAATTATCAGTCCTT, the sensor-assay potency score (higher = more potent) was determined as 1.06.

The sequence TTCAAGTACAAGACTGACGTTA showed a sensor-assay potency score (higher = more potent) of 0.474.

The sequence TAATTTATCATCCTCGTCCCTT had a sensor-assay potency score (higher = more potent) of -0.0916.

The next assay addresses MYCBPAP. Described as above. Conditions: shRNA.
On to TGCAATTCTCTTAAAATCCTGG, for which the sensor-assay potency score (higher = more potent) is -0.695. Still for that read-out and setting: the same measure for TTGTAGGACATTGCTAACAGGT: -0.808. Turning to TTTTGTCTTGGTCATGACCAGA, the sensor-assay potency score (higher = more potent) is -1.08.

The sequence TCTCCTTGTAGGACATTGCTAA yielded a sensor-assay potency score (higher = more potent) of -0.62. Same read-out and setting: the same measure for TTGTGCTTCTTGCTGTTGGGAC: -0.31.

These data come from the OligoGym collection.
Further: reference of the scale not given here.
